# Rab9 promoter act – Rab9 promoter activation; Huh7 Rab9 promoter-luciferase reporter, luminescence, 24 h; Potency, µM (titrated, usually from 9.22 µM), most hits filed as activators; 320,000 tested, 2.8% active; further: nearly all actives have a fitted effect of over 60% in size
#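 Using Huh7 cells stably transfected with Rab9 promoter–luciferase, compounds were incubated 24 h at 37 °C, 5% CO2; luciferase luminescence was read 10 min after reagent addition.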
# p53 reactivation – restores transcriptional activity of mutant p53 | H1299 p53-A138V BP100-luciferase reporter, luminescence, 24 h | 320,000 tested, 0.063% active | Potency, µM (titrated, usually from 92.2 µM), usual class: activators; further: nearly all actives have a fitted effect of over 45% in size
#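 p53-null H1299 cells stably carrying temperature-sensitive p53-A138V and a BP100-luciferase reporter were pinned with compounds (4-point, 1:5 series) and held 24 hrs at 37 deg C. Luminescence was read 10 min after detection reagent.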
# SMN2 splice enh – enhancers of SMN2 splice variant expression; HEK293 SMN2-luciferase splicing reporter, luminescence, 30-36 h; Potency, µM (highest dose often 46.1 µM), actives largely listed as activators; 210,000 tested, 2.8% active; further: nearly all actives have a fitted effect of over 55% in size
#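 HEK293 cells carry an SMN2 minigene-luciferase reporter in which exon 7 inclusion puts luciferase in frame. Cells were seeded at 2000 cells/well, attached for 10-12 hours, then exposed to compounds for 30-36 hours at 37C before ONE-Glo luminescence.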
# FLuc counter – inhibits or activates purified firefly luciferase, miR-21 counter-screen. P08659. purified FLuc, Km substrates, luminescence inhibition. Potency, µM (series often up to 57.5 µM), most hits filed as inhibitors. 360,000 tested, 6.9% active; further: nearly all actives have a fitted effect of over 55% in size
# Target sequence (P08659 whole entry, looked up): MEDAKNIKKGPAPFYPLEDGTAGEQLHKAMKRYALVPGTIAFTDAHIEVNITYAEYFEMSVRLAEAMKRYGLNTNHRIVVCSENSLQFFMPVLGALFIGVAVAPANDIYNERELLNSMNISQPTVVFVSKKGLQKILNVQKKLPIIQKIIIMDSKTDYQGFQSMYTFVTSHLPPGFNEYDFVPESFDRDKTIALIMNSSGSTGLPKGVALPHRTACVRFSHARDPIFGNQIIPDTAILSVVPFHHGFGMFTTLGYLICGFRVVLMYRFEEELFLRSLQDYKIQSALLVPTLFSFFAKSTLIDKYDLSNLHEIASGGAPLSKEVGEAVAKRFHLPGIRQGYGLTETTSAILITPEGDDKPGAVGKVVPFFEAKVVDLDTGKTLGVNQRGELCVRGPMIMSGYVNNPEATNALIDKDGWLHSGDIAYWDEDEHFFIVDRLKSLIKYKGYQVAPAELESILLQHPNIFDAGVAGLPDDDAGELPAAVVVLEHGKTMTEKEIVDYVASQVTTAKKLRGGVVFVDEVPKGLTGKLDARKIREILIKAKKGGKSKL
#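 Biochemical qHTS of compounds, final roughly 60 µM downward over six points, against 10 nM purified firefly luciferase using Km concentrations of substrates (10 uM D-luciferin, 10 uM ATP) in Tris acetate pH 7.5 buffer; luminescence output.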
# ELG1 genotoxic – induces genotoxicity in HEK293T cells with luciferase-tagged ELG1 | HEK293T ELG1-luciferase reporter, luminescence, 16 h | Potency, µM (doses to about 46 µM), hits mostly activators | 330,000 tested, 1.3% active; further: nearly all actives have a fitted effect of over 60% in size
#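 After overnight (16 hr) compound treatment at 37 °C, ELG1-luciferase HEK293T cells were lysed with ONE-Glo; luminescence quantified 30 min later at room temperature.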
# NPC1 promoter act – activators of NPC1 promoter. Huh7 NPC1 promoter luciferase reporter, 24 h. Potency, µM (top dose mostly 9.22 µM), actives largely listed as activators. 320,000 tested, 2.4% active. AID 485313; further: nearly all actives have a fitted effect of over 60% in size
#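 Cells: Huh7 expressing luciferase under the NPC1 promoter, 1500/well. Seeded 2 h, compound added, incubated 24 h at 37 °C. Luciferase reagent, 10 min ambient, then luminescence.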
# Numbers stand for hits; 0 = inactive; ? = inconclusive; - = not tested or not shown; [ ] = another dose, or the depositor's remark. Rows were chosen to be rich in hits. Some 7.3% of all compounds tested hit in one or more screens of this group. The call rests on the fitted dose curve; in most records, active means well fitted curve in the direction sought with a large enough effect; inconclusive means small, poorly fitted or top-dose-only effect, or another doubt; inactive means no such curve, though single readings can be large; an effect the other way counts as inactive or inconclusive.
SMILES,Rab9 promoter act,p53 reactivation,SMN2 splice enh,FLuc counter,ELG1 genotoxic,NPC1 promoter act
O=C(C1CCN(S(=O)(=O)c2ccccc2)CC1)N1CCc2ccccc21,?,0,-,21µM,0,0
C=CCNC(=S)Nc1ccc(Br)cc1F,0,?,0,0,0,0
O=C(NC(=S)Nc1ccccc1)c1ccc(Br)o1,?,0,22.4µM,13.5µM,?,?
O=c1cc(-c2ccncc2)oc2ccccc12,0,0,0,0,0,0
O=C(Oc1ccc2c(c1)OCO2)c1cc2c(s1)CCC2,0,0,0,3.8µM,0,0
CC(C)c1ccc(NC(=O)CSc2nc(=O)n(Cc3cccnc3)c3c2CCC3)cc1,-,-,-,0,-,-
COc1cccc(NC(=O)c2cccc(OC)c2OC)c1,?,?,15.8µM,21.3µM,10.3µM,?
COC(=O)CC1c2ccccc2C=C(C2CC2)N1C(=O)OC (centres undefined),-,-,0,-,-,-
CN(C)c1ccc(NC(=O)c2cccc(N3C(=O)C4C5C=CC(C5)C4C3=O)c2)cc1 (centres undefined),3.2µM,?,0,11µM,?,1.8µM
Cc1cc(C)nc(Nc2nc3ccccc3o2)n1,0,0,-,0,0,0
CCCN(CCC)C(=O)Cn1c(=O)n(-c2ccc(Cl)c(Cl)c2)c(=O)c2c(C)c(C(=O)N(C)C)sc21,-,-,-,0,-,-
COc1ccc(-c2cc(C(=O)NCCCn3ccnc3)c3ccccc3n2)c(OC)c1,0,0,-,0,0,0
C(=N\N=C\c1ccccc1)/c1ccccc1,0,0,0,0.95µM,0,0
Cc1ccc(C(=O)Nc2ccc(N3CCOCC3)cc2)cc1,3.98µM,?,-,12µM,20.6µM,2.82µM
O=C(Nc1cccc(F)c1)c1ccccc1,?,0,0,?,0,?
COc1nnc(-c2ccc(N3CCCCC3)c(NC(=O)c3ccccc3Cl)c2)c2ccccc12,-,-,0,0,-,-
CCc1ccc(NC(=O)Cn2c(=O)n(Cc3ccco3)c(=O)c3cccnc32)cc1,-,-,0,0,-,-
O=C(NCc1ccccn1)C(=O)N/N=C/c1ccc2c(c1)OCO2,0,0,-,17µM,0,0
COc1cc(NS(=O)(=O)c2ccc(-c3cc(C)no3)cc2)cc(OC)c1,-,-,-,0,-,-
CCOC(=O)N/N=C(\C)c1cccs1,0,0,0,0,?,0
CCC(C)Cn1c(C(C)C)nc2ccccc21 (centres undefined),0[1.84 µM],0,0,0,0,0
COc1ccc(C(=O)Nc2cnn(Cc3c(F)cccc3Cl)c2)cc1OC,0,0,-,19µM,0,0
COc1ccccc1N=c1sc2ccccc2n1C,0,0,0,0,0,0
Cc1cccc(Nc2nc(-c3ccc4c(c3)OCCO4)cs2)c1,0.89µM,?,11µM,2.7µM,2.3µM,2µM
Cc1ccc(C(=O)Nc2cnc3ccccc3c2)cc1,?,0,-,0.076µM,?,?
SMILES,Rab9 promoter act,p53 reactivation,SMN2 splice enh,FLuc counter,ELG1 genotoxic,NPC1 promoter act
O=C(Nc1cc(F)ccc1F)C1COc2ccccc2C1 (centres undefined),-,-,-,0,-,-
Cc1ccc(S(=O)(=O)N2CCCN(C(=O)c3cc4ccccc4[nH]3)CC2)cc1,0,?,-,19µM,0,0
C/C(=N\N1C(=O)c2ccccc2C1=O)c1cccc([N+](=O)[O-])c1,0,0,0,17µM,0,0
CCOC(=O)C1CCCN(C(=O)c2cccc(NC(=O)c3nsc4ccccc34)c2)C1 (centres undefined),-,-,-,9.5µM,-,-
Cc1cc2c(c(=O)o1)C1O[C@](CCCCN3C(=O)c4ccccc4C3=O)(Cc3cc(C#N)ccc31)O2,0[1.84 µM],-,-,0[11.5 µM],-,0[1.84 µM]
CCCCn1c(N)nc2ccccc21,0,0,0,0,0,0
Cc1ccc(C(=O)Nc2cnc3sc(C)nn3c2=O)cc1,?,?,13µM,0[2.3 µM],?,?
O=C(Nc1nc2ccccc2s1)c1ccc([N+](=O)[O-])o1,?,?,-,6.75µM,0,?
C/C(=N/NC(=O)c1cccs1)c1cccc(N)c1,?,0,-,19µM,?,?
COc1ccc(-c2c3c(=O)n(C)c(=O)n(C)c3c3c(-c4ccccc4)nc4ccccc4n23)cc1,-,-,0,0,-,-
COc1ccc(N/C=C/C(=O)c2ccc(Oc3ncccn3)cc2)cc1,0,0,0,1.7µM,0,0
Cc1ccc(OCC(=O)Nc2ccc(S(=O)(=O)Nc3cc(C)on3)cc2)c(Br)c1,-,-,0,21µM,-,-
O=C(Nc1ccccc1)Nc1ccccc1C(=O)NCC1CC1,0,0,-,15µM,0,0
CC1N(C(=O)N2CCOCC2)CCN1S(=O)(=O)c1ccc(Cl)cc1 (centres undefined),0,0,-,0,0,0
Clc1cccc(Cl)c1-c1noc(-c2ccno2)n1,0,0,-,0,0,0
Cc1ccc2oc(-c3ccc(C)c(NC(=O)Cc4cccs4)c3)nc2c1,0,0,0,?,0,0
CCc1ccc(Nc2nnc(SC3CCOC3=O)s2)cc1 (centres undefined),0,0,0,21µM,0,0
CC(CC(=O)Nc1nc2ccccc2[nH]1)c1ccccc1 (centres undefined),3.98µM,?,?,12µM,?,4.47µM
COC(=O)[C@@]1(Cc2ccc(F)cc2)[C@H]2c3cc(C(=O)N(C)C)n(CCN4CCOCC4)c3C[C@H]2CN1C(=O)c1ccccc1,-,-,0,-,-,-
O=C(O/N=C1\CCCc2ccccc21)c1cccc(Cl)c1,0,0,0,3µM,0,0
Cn1nnc(NC(=O)c2ccc3ccccc3c2)n1,0,0,0,15.1µM,0,0
COc1cc(-c2csc(C)n2)ccc1O,0,0,0,0[2.3 µM],0,0
Cc1c(CC(=O)N[C@@H](CCCNC(N)=O)C(=O)O)c(=O)oc2cc3oc4c(c3cc12)CCCC4,0,0,-,17µM,0,0
CCN(CC)S(=O)(=O)c1ccc(C(=O)Oc2ccc3c(c2)OCO3)cc1,0[1.84 µM],0,0,0,0,0
Nc1nc(-c2ccc(Cl)cc2)nnc1-c1ccc(Br)cc1,1.1µM,0,-,?,?,1.8µM
SMILES,Rab9 promoter act,p53 reactivation,SMN2 splice enh,FLuc counter,ELG1 genotoxic,NPC1 promoter act
COc1ccc(/C=N\NC(=O)c2ccccc2)cc1COc1ccccc1,0,0,-,0,0,0
C=CCn1cccc(C(=O)Nc2ccc(OCC)cc2)c1=O,?,0,0,16.9µM,0,?
CN(Cc1c(F)cccc1Cl)C(=O)CNC(=O)c1cccs1,?,0,-,?,?,4µM
CC1CCN(S(=O)(=O)N2CCC(C(=O)NCc3ccccc3Cl)CC2)CC1,-,-,-,0,-,-
CC(=O)c1ccc(NC(=O)c2ccc(C)c(Br)c2)cc1,0.79µM,0,11µM,6µM,?,2.5µM
COc1cccc(-c2csc(N3CCN(CC(=O)Nc4ccc5c(c4)OCO5)CC3)n2)c1,0,0,0,0,0,0

# Screening results: PubChem BioAssay, National Center for Advancing Translational Sciences (NCATS)
